Nine compounds from PubChem BioAssay (Tox21) can be followed below.

“And” between values parts separate entries of the source, which are not always exact repeats. Identical values can stand only once. Inconclusive results are not listed. More than one record can exist for a structure, and the calls need not agree. The source made the active and inactive calls. Unless noted, calls come from the whole dose curve; as a rule, active = well fitted curve in the direction sought with a large enough effect in the repeat runs; inconclusive = weak or mixed curves; inactive = no such curve, though single readings can be large; an effect the other way counts as inactive or inconclusive.

A short description of assay [1]: qHTS assay to identify small molecule antagonists of the estrogen receptor alpha (ER-alpha) signaling pathway using the BG1 cell line in the presence of 0.1 nM 17-beta-estradiol - cell viability counter screen (AID 1259241). Note: nearly all actives have a fitted effect of over 40% in size. Note: potency is the fitted concentration of half-maximal effect. A digest of the protocol: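 VM7Luc4E2 cells (endogenous full-length ER-alpha, 4xERE-luciferase), cultured 5 days in charcoal-stripped serum, exposed to compounds with 0.1 nM 17beta-estradiol (final) for 22 hr at 37C. Viability read in same wells as live-cell protease fluorescence after 30 min.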
For orientation: qHTS replaces the single test concentration by a dilution series.

The nature of assay [2]: qHTS assay to identify small molecule antagonists of the androgen receptor (AR) signaling pathway using the MDA cell line in the presence of 0.5 nM R1881 - cell viability counter screen (AID 1259242). Note: nearly all actives have a fitted effect of over 45% in size. Note: potency is the fitted concentration of half-maximal effect. A digest of the protocol: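 Live-cell protease activity was measured by CellTiter-Fluor fluorescence after 30 min. Before that, MDA-kb2 MMTV-luciferase cells had 16 hr at 37C without CO2, exposed to test compounds and 0.5 nM R1881 final.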

Assay [3] has as its target Estrogen receptor (Homo sapiens) (UniProt P03372). The assay can be described thus: qHTS assay to identify small molecule antagonists of the estrogen receptor alpha (ER-alpha) signaling pathway using the BG1 cell line in the presence of 0.1 nM 17-beta-estradiol (AID 1259244). Note: nearly all actives have a fitted effect of over 50% in size. Note: potency is the fitted concentration of half-maximal effect. The gist of the method: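 Luciferase luminescence (ONE-Glo, 30 min at room temperature) was read after 22 hr at 37C exposure to compounds plus 17beta-estradiol at 0.1 nM final. Cells were VM7Luc4E2 with endogenous ER-alpha and an ERE-driven luciferase, pre-cultured 5 days in hormone-depleted medium.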

The nature of assay [4]: qHTS assay to identify small molecule HDAC inhibitors (AID 1259364). Note: top concentration of the series differs between compounds; nearly all actives have a fitted effect of over 45% in size. The gist of the method: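 Luminescence read after 30 min room-temperature HDAC-Glo incubation measures cellular class I/II HDAC activity. Compounds were applied for 2 hr at 37 C to HCT-116 wild-type cells seeded the day before.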
Assay [5] in a line: qHTS assay to identify small molecule HDAC inhibitors - cell viability counter screen (AID 1259365). Note: series mostly up to about 92 µM; nearly all actives have a fitted effect of over 50% in size. A digest of the protocol: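 Wild-type HCT-116 cells, 1,500/well, cultured overnight, then compound-treated 2 h at 37 C. Viability measured as ATP luminescence with CellTiter-Glo after 30 min at room temperature.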
Assay [6] in a line: qHTS assay to identify small molecule agonists of the sonic hedgehog signaling (Shh) pathway - cell viability counter screen (AID 1259366). Note: nearly all actives have a fitted effect of over 50% in size. Note: potency is the fitted concentration of half-maximal effect. The gist of the method:
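NIH/3T3-derived Gli1-Luc reporter cells, 2,000 per well, received compound after 4 h and were treated about 23 h at 37C. Viability measured in the same wells by CellTiter-Fluor fluorescence after 1 h.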

Assay [7] in a line: qHTS assay to identify small molecule antagonists of the sonic hedgehog signaling (Shh) pathway - cell viability counter screen (AID 1259367). Note: nearly all actives have a fitted effect of over 55% in size. Note: potency is the fitted concentration of half-maximal effect. A digest of the protocol: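 CellTiter-Fluor signal in conditioned medium-stimulated 3T3 Gli1-Luc cells, 23 hr compound exposure, 37C.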
Assay [8] can be described thus: qHTS assay to identify small molecule agonists of the sonic hedgehog signaling (Shh) pathway (AID 1259368; calls by dose curve;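 note: NIH/3T3-derived 3T3Gli1-Luc cells carrying a stable Gli1-driven firefly luciferase reporter; series mostly up to about 92 µM; nearly all actives have a fitted effect of over 15% in size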). A digest of the protocol:
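Luminescence was read after 30 min at room temperature with luciferase reagent. Before that, 3T3Gli1-Luc cells (NIH/3T3 clone, stable Gli1-Luc reporter; 2,000/well) were exposed to compounds for 24 hr at 37C, 5% CO2, compounds being added 4 hr post-plating.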

Assay [9] can be described thus: qHTS assay to identify small molecule antagonists of the sonic hedgehog signaling (Shh) pathway (AID 1259369; calls by dose curve; note: nearly all actives have a fitted effect of over 45% in size; note: potency is the fitted concentration of half-maximal effect). A digest of the protocol:
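Antagonist mode: compound added to 3T3 Gli1-Luc cells followed by conditioned-medium stimulation, 24 h at 37 C, 5% CO2. Inhibition taken as loss of Gli1-driven luciferase luminescence.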

Assay [10] in a line: qHTS assay to identify small molecule agonists of the androgen receptor (AR) signaling pathway in the presence of an antagonist - cell viability counter screen (AID 1259379). Note: nearly all actives have a fitted effect of over 25% in size. Note: potency is the fitted concentration of half-maximal effect. The gist of the method: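 Cytotoxicity counter-screen run in the same wells as the nilutamide-challenged (3.0 µM final) AR agonist assay in MDA-kb2 cells. Compounds tested at 15 concentrations for 16 h, 37 °C without CO2; CellTiter-Fluor fluorescence read.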

Assay [11] can be described thus: qHTS assay to identify small molecule agonists of the estrogen receptor beta (ER-beta) signaling pathway - cell viability counter screen (AID 1259380). Note: nearly all actives have a fitted effect of over 30% in size. Note: potency is the fitted concentration of half-maximal effect. The gist of the method:
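Cell viability counter screen: CellTiter-Glo luminescence (30 min, room temperature) measured in the same wells as the beta-lactamase readout, after 16 hr compound exposure at 37C of ER-beta-bla HEK293T cells in 2% charcoal-stripped FBS medium.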

The nature of assay [12]: qHTS assay to identify small molecule antagonists of the estrogen receptor beta (ER-beta) signaling pathway - cell viability counter screen (AID 1259382).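 Note: HEK293T cells carrying ER-beta-UAS-bla reporter stimulated with estradiol; series mostly up to about 92 µM; nearly all actives have a fitted effect of over 55% in size.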 A digest of the protocol:
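Cytotoxicity was measured in the same wells by CellTiter-Glo luminescence after 30 min at room temperature. Cells were ER-beta-bla HEK293T in charcoal-stripped serum, given compound together with 1 nM E2 and incubated 16 h at 37C.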

In assay [13] the target is Estrogen receptor (Homo sapiens) (UniProt P03372). The assay can be described thus: qHTS assay to identify small molecule agonists of the estrogen receptor alpha (ER-alpha) signaling pathway in the presence of an antagonist (AID 1259383; calls by dose curve; note: top concentration of the series differs between compounds; nearly all actives have a fitted effect of over 15% in size). A digest of the protocol:
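Agonist-mode confirmation run in the presence of 10.0nM (final) ICI-182,780 antagonist. The reporter was ERE-driven luciferase in VM7Luc4E2 cells, grown in charcoal-stripped serum. Cells were exposed to 15-concentration compound series for 22hr, then ONE-Glo luminescence was read.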

Assay [14] deals with Estrogen receptor beta (Homo sapiens) (UniProt Q92731). The assay can be described thus: qHTS assay to identify small molecule agonists of the estrogen receptor beta (ER-beta) signaling pathway (AID 1259377; active = well fitted activation curve with a large enough effect in the signal ratio in the repeat runs, not every such curve was filed as active; the % refers to the signal ratio). The gist of the method:
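ER-beta-UAS-bla HEK293T cells in medium with 2% charcoal-stripped FBS were exposed to compounds for 16 h at 37C. Beta-lactamase reporter activity was read as fluorescence after 2 h with LiveBLAzer B/G FRET substrate at room temperature.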

Assay [15] shares this target. The assay can be described thus: qHTS assay to identify small molecule antagonists of the estrogen receptor beta (ER-beta) signaling pathway (AID 1259378; active = well fitted inhibition curve with a large enough effect in the signal ratio in the repeat runs, not every such curve was filed as active; the % refers to the signal ratio). A digest of the protocol: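 Antagonist mode: compounds added to beta-lactamase reporter HEK293T ER-beta-UAS cells stimulated with E2 (1nM final), 16 hr at 37C. LiveBLAzer B/G FRET substrate, 2 hours room temperature, fluorescence read-out.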

Assay [16] can be described thus: qHTS assay to identify small molecule agonists or antagonists of the thyroid stimulating hormone receptor (TSHR) signaling pathway - wild type cell line counter screen (AID 1259384; calls by dose curve). A digest of the protocol: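 Counter screen in untransfected Hek293: compounds (15-point titration, triplicate) plus phosphodiesterase inhibitor Ro20-1724 added after 18 h plating; 30 min RT. Intracellular cAMP via competitive d2/cryptate immunoassay, 1 h incubation.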

The target in assay [17] is Thyrotropin receptor (Homo sapiens) (UniProt P16473). The assay can be described thus: qHTS assay to identify small molecule antagonists of the thyroid stimulating hormone receptor (TSHR) signaling pathway (AID 1259385; calls by dose curve; note: nearly all actives have a fitted effect of over 20% in size). The gist of the method: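 Antagonist mode: compound-treated TSHR-expressing HEK293 cells were stimulated with 1.5 ng/mL TSH (final) in presence of Ro20-1724 for 30 min at RT. HTRF cAMP detection after 1 h; each compound tested at 15 concentrations, triplicate.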
Chain of Thyrotropin receptor (Homo sapiens) (P16473 whole entry, looked up): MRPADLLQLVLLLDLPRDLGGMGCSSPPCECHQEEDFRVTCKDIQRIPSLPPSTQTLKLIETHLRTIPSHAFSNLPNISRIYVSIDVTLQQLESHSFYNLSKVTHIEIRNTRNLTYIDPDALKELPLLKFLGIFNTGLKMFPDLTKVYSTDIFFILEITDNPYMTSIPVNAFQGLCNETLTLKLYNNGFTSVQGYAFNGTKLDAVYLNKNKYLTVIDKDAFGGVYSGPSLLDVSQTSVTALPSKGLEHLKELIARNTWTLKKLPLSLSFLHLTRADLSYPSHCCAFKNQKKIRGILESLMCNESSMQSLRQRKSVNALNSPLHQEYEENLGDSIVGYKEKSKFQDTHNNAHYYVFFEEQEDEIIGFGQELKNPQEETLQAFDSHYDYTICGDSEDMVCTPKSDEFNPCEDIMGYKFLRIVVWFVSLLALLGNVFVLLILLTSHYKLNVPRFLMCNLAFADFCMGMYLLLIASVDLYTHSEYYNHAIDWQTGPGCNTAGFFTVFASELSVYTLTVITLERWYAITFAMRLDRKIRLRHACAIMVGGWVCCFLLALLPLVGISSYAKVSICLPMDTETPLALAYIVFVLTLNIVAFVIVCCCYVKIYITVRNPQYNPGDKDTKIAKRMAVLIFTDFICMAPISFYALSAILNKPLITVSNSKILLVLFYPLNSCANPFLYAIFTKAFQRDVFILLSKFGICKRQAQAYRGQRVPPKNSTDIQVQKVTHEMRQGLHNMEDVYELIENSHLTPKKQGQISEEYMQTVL

Chain of Estrogen receptor beta (Homo sapiens) (Q92731 whole entry, looked up): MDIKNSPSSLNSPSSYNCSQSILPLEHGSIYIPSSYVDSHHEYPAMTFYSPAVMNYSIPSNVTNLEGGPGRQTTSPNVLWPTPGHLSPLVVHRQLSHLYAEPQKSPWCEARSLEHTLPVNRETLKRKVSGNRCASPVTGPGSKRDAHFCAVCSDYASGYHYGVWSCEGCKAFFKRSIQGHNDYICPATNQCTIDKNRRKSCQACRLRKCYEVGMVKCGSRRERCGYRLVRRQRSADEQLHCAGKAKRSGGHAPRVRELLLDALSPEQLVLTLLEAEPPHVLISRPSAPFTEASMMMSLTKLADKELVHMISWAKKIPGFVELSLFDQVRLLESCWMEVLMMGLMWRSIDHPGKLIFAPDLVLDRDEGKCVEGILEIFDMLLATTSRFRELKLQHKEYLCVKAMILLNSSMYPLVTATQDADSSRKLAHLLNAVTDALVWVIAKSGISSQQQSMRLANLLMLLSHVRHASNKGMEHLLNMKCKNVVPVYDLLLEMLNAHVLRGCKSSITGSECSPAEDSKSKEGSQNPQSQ
Chain of Estrogen receptor (Homo sapiens) (P03372 whole entry, looked up): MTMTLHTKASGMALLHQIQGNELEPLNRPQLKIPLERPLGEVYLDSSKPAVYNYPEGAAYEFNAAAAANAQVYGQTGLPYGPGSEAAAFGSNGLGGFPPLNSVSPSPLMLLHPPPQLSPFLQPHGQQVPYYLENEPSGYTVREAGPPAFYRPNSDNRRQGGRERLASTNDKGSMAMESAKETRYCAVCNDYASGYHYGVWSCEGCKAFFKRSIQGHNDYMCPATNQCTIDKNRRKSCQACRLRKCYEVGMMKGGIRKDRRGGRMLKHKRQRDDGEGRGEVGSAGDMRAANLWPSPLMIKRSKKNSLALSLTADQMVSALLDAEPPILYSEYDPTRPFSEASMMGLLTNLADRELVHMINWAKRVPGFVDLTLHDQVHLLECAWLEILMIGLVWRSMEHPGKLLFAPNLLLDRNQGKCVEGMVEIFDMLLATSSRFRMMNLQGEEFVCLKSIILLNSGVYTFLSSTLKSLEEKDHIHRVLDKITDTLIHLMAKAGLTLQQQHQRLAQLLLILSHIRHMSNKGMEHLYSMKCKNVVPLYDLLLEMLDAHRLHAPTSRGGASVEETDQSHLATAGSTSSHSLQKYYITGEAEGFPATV

For the compound `OCC1CO1` (stereo unspecified), the Potency entry in [1], in assay [2], in assay [3], in assay [4], in [5] and in assay [6] was “inactive” throughout. The Potency entry in assay [7], in assay [8], in assay [9], in assay [10], in [11] and in assay [12] was “inactive” each time. Further, the Potency result in assay [13] was “inactive”.
`SCc1ccccc1`: the Potency result in assay [1], in [2], in assay [3], in [4], in assay [5] and in [6] was “inactive” each time. Besides, the Potency entry in assay [7], in assay [9], in [14], in [15], in assay [10] and in [11] was “inactive” throughout. Also, the Potency result in [12], in [13] and in [17] was “inactive” each time. Moreover, in assay [16], the outcome was inactive.
Take `Oc1cccc(Cl)c1`: the Potency entry in assay [1], in assay [2], in assay [3], in assay [4], in [6] and in assay [7] was “inactive” each time. For the same compound, the Potency entry in assay [8], in [9], in assay [10], in assay [11], in assay [12] and in assay [13] was “inactive” throughout. Also, the result in assay [16] was inactive.
For `CN(C)c1ccc(N=O)cc1`, the Potency in assay [1] is 61.3 µM (active); in assay [2], 48.7 µM (active) and 48.6 µM (active); in assay [3], 43.4 µM (active) and inactive; in [6] it was 21.8 µM (active) and 21.7 µM (active); in assay [7], 24.4 µM (active) and 27.3 µM (active); in assay [9] it was 15.4 µM (active). In addition, the Potency in [10] is 43.4 µM (active) and 43.3 µM (active); in assay [11], 3.87 µM (active) and 15.4 µM (active). Further, the Potency entry in [4], in assay [8], in assay [14] and in assay [13] was “inactive” each time.
With `Cc1nnc(-c2ccccc2)c(=O)n1N`, the Potency result in assay [1], in assay [2], in [3], in assay [4], in assay [5] and in [6] was “inactive” throughout. Besides, the Potency result in [7], in [8], in assay [9], in assay [14], in [15] and in assay [10] was “inactive” throughout. The Potency entry in assay [11], in assay [12], in assay [13] and in assay [17] was “inactive” in each case. Further, the call in assay [16] was inactive.
In the case of `C=CC(=O)NC(C)(C)CC(C)=O`, the Potency entry in assay [1], in assay [2], in assay [3], in assay [4], in assay [5] and in assay [6] was “inactive” each time. In addition, the Potency result in assay [7], in assay [8], in assay [9], in assay [14], in assay [15] and in assay [10] was “inactive” each time. The Potency result in [11] and in [13] was “inactive” each time.
Take `CC(Oc1cc(Cl)c(Cl)cc1Cl)C(=O)O` (stereo unspecified): the Potency entry in [1], in assay [2], in assay [3], in assay [4], in [5] and in [6] was “inactive” each time. The Potency result in assay [7], in assay [8], in assay [9], in [14], in [10] and in assay [13] was “inactive” each time. The Potency result in [17] was “inactive”. For the same compound, the result in assay [16] was inactive.
Consider `FC(Cl)(Cl)C(F)(Cl)Cl`, for which the Potency entry in assay [1], in assay [2], in assay [3], in assay [4], in assay [5] and in assay [6] was “inactive” in each case. Further, the Potency entry in assay [7], in assay [8], in assay [9], in [10], in assay [11] and in assay [12] was “inactive” in each case. Also, the Potency result in assay [13] and in [17] was “inactive” in each case. In addition, the call in assay [16] was inactive.
In the case of `NC(=S)c1c(Cl)cccc1Cl`, the Potency entry in assay [1], in assay [2], in [3], in assay [4], in assay [5] and in assay [6] was “inactive” each time. Besides, the Potency result in assay [7], in [8], in assay [9], in [14], in assay [15] and in assay [10] was “inactive” each time. The Potency entry in [11], in [12], in assay [13] and in assay [17] was “inactive” each time. The outcome in assay [16] was inactive.
